Assay results from PubChem BioAssay AID1224855 (National Center for Advancing Translational Sciences (NCATS), 2016).
Inconclusive results are not listed. Calls of active or inactive are those of the source. Calls come from the whole dose curve; as a rule, active = well fitted inhibition curve with a large enough effect; inconclusive = small, poorly fitted or top-dose-only effect; inactive = no such curve, though single readings can be large or run the other way.

test: Confirmation assay for measurement of the activity of small molecule inhibitors on Zika virus induced Caspase-3 activity in human iPSC derived neural progenitor cells (hNPCs); conditions: hNPC ZIKV-induced caspase-3/7, Caspase-Glo luminescence, 6 h; series mostly up to 46.1 µM
Procedure, shortened: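 Caspase-Glo 3/7 luminescence measured in hNPCs 6 h after ZIKV infection (2 FFU/cell), compounds added 1 h before virus. Values are scaled between non-infected and infected controls.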

Row | SMILES | Potency
1 | CN(C)c1ccc(/C=C2\C(=O)Nc3ccccc32)cc1 | 7.74 µM (active)
2 | CC[C@]1(O)C[C@H]2CN(CCc3c([nH]c4ccccc34)[C@@](C(=O)OC)(c3cc4c(cc3OC)N(C=O)[C@H]3[C@@](O)(C(=O)OC)[C@H](OC(C)=O)[C@]5(CC)C=CCN6CC[C@]43[C@@H]65)C2)C1 | inactive
3 | CCCCCNC(=O)N1CCC(CN(Cc2ccc(Cl)cc2)Cc2ccc([N+](=O)[O-])s2)C1 (centres undefined) | inactive
4 | CC[C@@]1(O)C[C@H](O[C@H]2C[C@H](N(C)C)[C@H](O[C@H]3C[C@H](O)[C@H](O[C@H]4CCC(=O)[C@H](C)O4)[C@H](C)O3)[C@H](C)O2)c2c(cc3c(c2O)C(=O)c2c(O)cccc2C3=O)[C@@H]1C(=O)OC | inactive
5 | Cc1c(NC(=O)c2ccc(C(C)(C)C)cc2)cccc1-c1cn(C)c(=O)c(Nc2ccc(C(=O)N3CCOCC3)cc2)n1 | inactive
6 | COc1cc2nc(N3CCN(C(=O)C4CCCO4)CC3)nc(N)c2cc1OC (centres undefined) | 9.75 µM (active)
7 | O=C(CS)Nc1ccccc1 | inactive
8 | CC(C(=O)O)c1ccc(-c2ccccc2)c(F)c1 (centres undefined) | inactive
9 | CC(O)=C(C#N)C(=O)Nc1ccc(C(F)(F)F)cc1 | 0.774 µM (active)
10 | C[C@H](NC(=O)C(=O)Nc1ccccc1C(C)(C)C)C(=O)N[C@@H](CC(=O)O)C(=O)COc1c(F)c(F)cc(F)c1F | 0.245 µM (active)
11 | COc1ccc(NC(=O)/C=C/c2ccc(Cl)cc2)cc1 | 2.45 µM (active)
12 | CC(C)(C)COc1ccc(-n2cc(C(=O)O)cn2)cc1C#N | 22.4 µM (active)
13 | COc1cc2nc(-c3ccc(N4CCN(C)CC4)cc3)nc(NCCN3CCOCC3)c2cc1OC | inactive
14 | COc1ccnc2c1CCCCC2S(=O)c1nc2ccccc2[nH]1 (centres undefined) | inactive
15 | CNC1[C@H](O)C(O[C@@H]2C(O)C(O[C@H]3O[C@H]([C@@H](C)NC)CC[C@H]3N)[C@@H](N)C[C@H]2N)OC[C@]1(C)O (some centres undefined) | inactive
16 | CS(=O)(=O)c1ccc(-c2cn3ccccc3n2)cc1 | 3.88 µM (active)
17 | CC(C)OC(=O)CCCC=CC[C@@H]1[C@H](C=C[C@@H](O)COc2cccc(C(F)(F)F)c2)[C@H](O)C[C@@H]1O | inactive

Row | SMILES | Potency
18 | O=C1C[C@@H](c2ccc(O)cc2)Oc2cc(O)cc(O)c21 | 17.3 µM (active)
19 | Cc1ccc(O)c(-n2nc3ccccc3n2)c1 | 4.35 µM (active)
20 | Nc1ccc(-c2ccc3ccccc3n2)cc1 | 3.88 µM (active)
21 | COc1ccc(-c2cc(=O)c3c(O)cc(O)cc3o2)cc1O | 9.75 µM (active)
22 | CC1(C)Cc2c(sc(NC(=S)NC(=O)c3ccccc3)c2C(=O)O)CO1 | inactive
23 | CCCCCCCCCCCC(=O)[O][Sn]([CH2]CCC)([CH2]CCC)[O]C(=O)CCCCCCCCCCC | inactive
24 | O[C@@H](COc1cccc2ncccc12)CN1CCN(C2c3ccccc3[C@@H]3[C@H](c4ccccc42)C3(F)F)CC1 (some centres undefined) | inactive
25 | O=C(Oc1ccccc1)c1cccc(C(=O)Oc2ccccc2)c1 | 3.98 µM (active)
26 | Nc1ccc(O)c(C(=O)O)c1 | inactive
27 | O=C(Nc1cc2cc[nH]c2cn1)c1ccccc1 | 3.46 µM (active)
28 | O=c1c2ccccc2nc2n1CCc1c-2[nH]c2ccccc12 | 4.35 µM (active)
29 | O=C1c2ccccc2-[n+]2ccc3c([nH]c4ccccc43)c21 | 9.75 µM (active)
30 | CN(C)CCCSc1ccccc1NC(=O)/C=C/c1ccccc1 | 17.3 µM (active)
31 | COc1cccc(-c2ccc(NC(=O)C3=C(C(=O)O)CCC3)c(F)c2)c1 | 2.45 µM (active)
32 | C=CCCCCCCCCC(=O)O | inactive
33 | COc1cc(NC(C)CCCN)c2ncccc2c1 (centres undefined) | inactive
34 | Cc1nc(-c2ccc(OCC(C)C)c(C#N)c2)sc1C(=O)O | 3.88 µM (active)
